# Source: PubChem
# Shown is part of a subset that was picked to be rich in hits.
# ST2 inh = inhibitors of human ST2 (IL1RL1) binding to IL-33; Q01638; AlphaLISA ST2-Fc/biotin-IL-33 interaction, 1 h; inhibition, % for hits at 17 µM; 78,000 tested, 2.3% active; AID 1259354; in the data active = inhibition above about 30%
# Numbers without * were called inactive; i = inactive.
SMILES,ST2 inh
N#Cc1cccc(-c2ccc(=O)n3c2[C@@H]2C[C@@H](CN(C(=O)C4CCCCC4)C2)C3)c1,i
O=C1C2CCCN2C(c2ccco2)N1c1ccccn1 (stereo not drawn),i
O=C(c1ccc2c(Cl)c3c(nc2c1)CCCC3)N1CCC2(CC1)OCCO2,i
C/C=C1/C[N+]2(C)C3CC1C(CO)C2Cc1c3[nH]c2ccc(O)cc12 (stereo not drawn),i
Cc1ccc(CN2CCN(c3cccc(C)c3C)CC2)cc1,i
CC(C)CNC(=S)NC[C@H]1C[C@@H]2CCN1C[C@@H]2c1cc(C2CCCC2)nn1C,i
CCOc1ccc(CN2CCN(c3ccccc3OC)CC2)cc1,i
Cc1ccccc1-c1ccc2n(c1=O)C[C@H]1C[C@@H]2CN(C2CCN(C)CC2)C1,i
Cc1ccccc1-n1c(/C=C2\C(=O)N(C)c3ccccc32)nc2ccccc2c1=O,49%*
O=C(CN1CC=C(c2cnn(-c3ccccn3)c2)CC1)NCC1CCCO1 (stereo not drawn),i
CCOc1ccc(CN2CCN(c3ccc(OC)cc3)CC2)cc1,34%*
O=C1C2CCCN2C(c2ccc(F)c(F)c2)N1c1ccccn1 (stereo not drawn),i
Cc1cccc(-n2c(/C=C3\C(=O)Nc4ccccc43)nc3ccccc3c2=O)c1,i
CCOc1ccc(CN2CCN(c3ccccc3C)CC2)cc1,i
O=C(NC(Oc1ccccc1)C(Cl)(Cl)Cl)c1cccnc1 (stereo not drawn),i
COc1ccc(N2CCN(Cc3ccc(Cl)c(Cl)c3)CC2)cc1,35%*
Cc1cccc(-n2c(-c3cccnc3)nc3ccccc3c2=O)c1,46%*
O=[N+]([O-])c1ccc(CN2CCN(Cc3ccccc3)CC2)cc1,i
O=c1cccc2n1CC1CC2CN(c2c([N+](=O)[O-])nn(-c3ccccc3)[n+]2[O-])C1 (stereo not drawn),i
O=C(c1ccco1)N1C[C@@H]2C[C@H](C1)c1ccc(NS(=O)(=O)Cc3ccccc3)c(=O)n1C2,i
Oc1cccc(CN2CCN(c3ccc(F)cc3)CC2)c1,i
CCN1CCN(Cc2ccc(OC)c(C)c2C)CC1,i
COCC(=O)NC[C@H]1C[C@@H]2CCN1C[C@@H]2CN1CCN(c2ccccc2)CC1,i
COCc1cn(C[C@H]2C[C@@H]3CCN2C[C@@H]3C(=O)NCc2ccc(F)cc2)nn1,i
Cn1nc(-c2cccs2)cc1[C@H]1CN2CC[C@H]1C[C@@H]2CNC(=O)N1CCOCC1,i
SMILES,ST2 inh
Cc1cccc(CN2CCN(c3ccccc3Cl)CC2)c1,i
O=c1c2ccccc2nc(Cc2ccccc2)n1-c1ccccc1,i
Cn1nc(-c2ccco2)cc1[C@H]1CN2CC[C@H]1C[C@@H]2CNS(=O)(=O)c1cccs1,i
Brc1cccc(CN2CCN(c3ccccc3)CC2)c1,31%*
CC1CN(C2(n3nnc4ccccc43)CCC(C(C)(C)C)CC2)CC(C)O1 (stereo not drawn),i
COc1cc(C)c(CN2CCN(c3ccccc3)CC2)cc1C,31%*
O=[N+]([O-])c1ccccc1CN1CC=C(c2ccc(F)cc2)CC1,30%*
COc1ccccc1CN1CCN(c2ccccc2)CC1,i
Cc1nccnc1N1C[C@H](c2cccc(F)c2F)[C@@H]2[C@H]1C1CCN2CC1,i
O=c1c2ccccc2nc(/C=C/c2ccc(O)cc2)n1-c1cccc([N+](=O)[O-])c1,34%*
CCN(CC)C[C@H]1CN2CC[C@H]1C[C@@H]2CNC(=S)NCCOC,i
O=C(c1ccncc1)N1C[C@@H]2C[C@H](C1)c1ccc(-c3cncnc3)c(=O)n1C2,i
O=S(=O)(NC[C@H]1C[C@@H]2CCN1C[C@@H]2CN1CCN(c2ccccn2)CC1)c1cccs1,i
N#Cc1cccc(-c2ccc(=O)n3c2[C@@H]2C[C@@H](CN(C(=O)c4cccs4)C2)C3)c1,i
Cn1nc(-c2cccs2)cc1[C@H]1CN2CC[C@H]1C[C@@H]2CNC(=O)c1ccco1,i
S=C(NCc1ccco1)NC[C@H]1C[C@@H]2CCN1C[C@@H]2CN1CCN(c2ccccc2)CC1,i
Clc1cccc(N2CCN(Cc3ccccc3Cl)CC2)c1,i
COc1cc(/C=C/c2nc3ccccc3c(=O)n2-c2ccccc2OC)ccc1O,i
COc1ccccc1NC(=O)CN1C(=O)C(C)N=C(c2ccccc2)c2ccccc21 (stereo not drawn),i
COc1ccc(-n2c(/C=C\c3ccccc3F)nc3ccccc3c2=O)c(OC)c1,30%*
Fc1ccc(CN2CCN(c3cccc(Cl)c3)CC2)cc1,i
O=C1NC(=O)C(=Cc2cn(CCOc3ccc4c(c3)OCO4)c3ccccc23)C(=O)N1,35%*
CCNC(=O)NC[C@H]1C[C@@H]2CCN1C[C@@H]2c1cc(-c2cccs2)nn1C,i
C=C[C@H]1CN2CC[C@H]1C[C@@H]2CNC(=S)Nc1ccc(OC)cc1,i
O=[N+]([O-])c1ccc(N2CCN(Cc3ccc(Br)cc3)CC2)cc1,i
COc1ccc(N2CCN(Cc3ccc(Cl)cc3)CC2)cc1,44%*
